KCNQ2 pot – enhances the rat KCNQ2 potassium channel; O88943; CHO-K1 KCNQ2, FluxOR thallium flux fluorescence; active compounds read high; B-score at 10 µM; 0.54% of 310,000 active; AID 2239;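 active means fluorescence ratio B-score at least 3 SD of library B-scores, with initial fluorescence B-score within 3 of them, cut at about 5.3 in these data; same plate scores as AID 2156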;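 further: B-score of peak minus minimum over baseline fluorescence ratio after K+ and Tl+ stimulus; positive B-score means potentiation of KCNQ2 with more thallium influx and brighter signal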
KCNQ2 block – KCNQ2 (rat) channel inhibition. 1.1% of 310,000 active. CHO-K1 KCNQ2, FluxOR thallium flux, 20 min; active compounds read low. AID 2156. B-score at 10 µM. O88943;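 active means fluorescence ratio B-score at most minus 3 library SDs, with starting brightness B-score within 2 library SDs, cut at about -5.5 in these data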
Numbers without * were called inactive; i = inactive; . = no result shown. Hits are enriched below; roughly 1.6% of the tested compounds scored in any of these assays.

SMILES	KCNQ2 pot	KCNQ2 block
CCOC(=O)c1sc2nccc(N(C)C)c2c1N=CNOCc1c(F)cccc1Cl	-6.23	-6.23*
Cc1ccc(C)c(NS(=O)(=O)c2ccc(-c3cnc(C4CC4)o3)cc2)c1	-6.8	-6.8*
COC(C[C@@H](O)C[C@H](O)[C@@H](C)OCc1ccccc1)OC	.	i
CCN(CCO)c1ccc(NC(=S)Nc2cccc(S(=O)(=O)N(C)C)c2)cc1	-6.73	-6.73*
Cc1ccc(CNC(=O)NC2CCCCC2)cc1	5.14	i
Cc1onc(-c2ccc(Cl)cc2)c1-c1ccnc(SCC(=O)Nc2ccc(C(C)C)cc2)n1	-5.59	-5.59*
C=CCN(CC=C)C(=S)NC(=O)c1ccc(C)c(Br)c1	23.9*	i
COc1ccc(C(=O)NC2CC(C)(C)Cc3c2cnn3-c2ccccc2C)c(OC)c1OC (stereo not drawn)	.	i
COc1cccc(NC(=O)C(c2ccccc2)N2CCCCC2)c1 (stereo not drawn)	.	i
CC1(O)c2ccccc2C(=O)N1Cc1ccccc1 (stereo not drawn)	0.05	i
COc1ccc2nc(NCc3ccccc3)[nH]c2c1	0.44	i
COc1ccc(/C=C2/SC(=O)NC2=O)cc1	.	i
CNc1ccc(Br)cc(C(=O)/C=C/c2cc(OC)ccc2OC)c1=O	.	i
CCCn1nnc(NC(=O)c2cccc(OCc3ccccc3)c2)n1	0.16	i
Cc1cc(C(=O)N/N=C/c2cccc3ccccc23)c(C)o1	.	i
CCCCC(=O)Nc1ccc2c3c(cccc13)CC2	18.5*	i
Cc1ccccc1C(=O)NNC(=S)NC(=O)c1ccccc1	5.31*	i
Cc1ccc(NC(=O)CN(CCc2ccccc2)S(C)(=O)=O)cc1	.	i
CC(C)(C)NS(=O)(=O)c1ccc(NC(=O)C2CC(=O)N(CCc3ccc(F)cc3)C2)cc1 (stereo not drawn)	.	i
CCN(CC)S(=O)(=O)c1cccc(NC(=O)COc2ccc(F)cc2Br)c1	-7.59	-7.59*
Cc1ccc(C(=O)N/C(=C\c2cn(C)c3ccccc23)C(=O)N2CCOCC2)cc1	-6.28	-6.28*
O=C(c1cccc(C(F)(F)F)c1)N1CCN(CCc2ccccc2)CC1	.	i
COc1cc(C(=O)N(C)CCOc2ccccc2)ccc1OCC(=O)Nc1cccc(C(F)(F)F)c1	-6.66	-6.66*
CC(C)CCN(C(=S)Nc1cccc(C(F)(F)F)c1)C(C)c1ccccn1 (stereo not drawn)	-6.12	-6.12*
COc1ccc(N2CCN(C(=O)C3CCN(C(=O)c4cccc(Cl)c4)CC3)CC2)cc1	.	i
SMILES	KCNQ2 pot	KCNQ2 block
Cc1c2n(c3ccccc13)CCN(C)C2	0.49	i
CC1CC(C)CN(c2ccc(C(=O)OCC(=O)NC3CCCc4ccccc43)cc2[N+](=O)[O-])C1 (stereo not drawn)	-7.77	-7.77*
O=C(Nc1nc(-c2ccccc2)cs1)c1ccc(N2CCOCC2)c([N+](=O)[O-])c1	-7.8	-7.8*
Cc1cc(OCC(=O)N2CCc3ccccc3C2)c2c(-c3ccccc3)cc(=O)oc2c1	-7.55	-7.55*
Cc1ccccc1-c1nc2ccc(Cl)cc2c(=O)n1O	.	i
CC(O)(C#CCN1CCOCC1)c1ccccc1 (stereo not drawn)	0.49	i
O=c1[nH]cnc2scc(-c3ccc(-c4ccccc4)cc3)c12	.	i
CCN(CC(=O)NC1CCS(=O)(=O)C1)S(=O)(=O)c1cc(C)ccc1C (stereo not drawn)	0.66	i
CC(Oc1ccc(Cl)cc1)C(=O)NCC1CCCO1 (stereo not drawn)	0.54	i
CCCCc1cc(=O)oc2cc(C)cc(OC(C)C(=O)NC(Cc3c[nH]c4ccc(O)cc34)C(=O)O)c12 (stereo not drawn)	.	i
COc1ccc(CCN2CC(C(=O)NCc3nc4ccccc4n3C)CCC2=O)cc1 (stereo not drawn)	.	i
CCOCCCNC(C(=O)Nc1ccc(OC)c(Cl)c1)c1ccccc1 (stereo not drawn)	.	i
CCSc1nc2sc3c(c2c(=O)[nH]1)CC(C)(CC)OC3 (stereo not drawn)	.	i
COC(=O)Cc1ccc(NC(=S)N2CCN(CCO)CC2)cc1	0.09	i
CCN(c1ccccc1)S(=O)(=O)c1cc(C(=O)Nc2ccc(Br)cc2)ccc1F	-6.2	-6.2*
Cc1cc(C)n(CCOC(=O)c2sc3ccccc3c2Cl)n1	-10.1	-10.1*
O=C(Oc1cccnc1)c1ccco1	.	i
CCOc1ccc2ccccc2c1CNc1nnnn1C	-6.01	-6.01*
O=C(Nc1cccc(OCC(=O)N2CCOCC2)c1)c1cccc([N+](=O)[O-])c1	1.22	i
S=c1nc(C2CCCCC2)[nH]c2ccccc12	.	i
COCCCNCCCOc1ccc(C(C)(C)c2ccccc2)cc1	0.52	i
O=C(NCc1ccc2c(c1)OCO2)NC12CC3CC(CC(C3)C1)C2	25.2*	i
N=c1c2c(-c3ccccc3)c(-c3ccccc3)n(Cc3ccco3)c2ncn1CCCO	.	i
Cc1cccc(NC(=O)CSc2nnc(-c3cc(C)[nH]n3)n2N)c1	1.14	i
CN1CCN(C2=C(Cl)C(=O)C(c3cnc(N4CCCCC4)s3)=C(Cl)C2=O)CC1	-8.98	-8.98*
SMILES	KCNQ2 pot	KCNQ2 block
Cc1cc(F)ccc1S(=O)(=O)Nc1ccc(O)c(Sc2ncn[nH]2)c1	.	i
Cc1cc(C)n2nc(SCc3nnc(-c4ccccc4Br)o3)nc2n1	0.1	i
CC(C)Cn1c(-c2cc([N+](=O)[O-])ccc2Cl)nc2c1c(=O)[nH]c(=O)n2Cc1ccccc1	7.44*	i
Cc1c(Cl)cccc1NC(=S)N1CCC(N(C)CC2CCCO2)CC1 (stereo not drawn)	0.09	i
O=C(NCC(c1ccco1)N1CCc2ccccc2C1)c1ccccc1Br (stereo not drawn)	.	i
CO/N=C(\Cn1ncc(NC2CCCCC2)c(Br)c1=O)c1ccc(Cl)cc1	-6.15	-6.15*
Cc1cc(Cl)c(S(N)(=O)=O)cc1OCC(=O)NC1CCCCC1	.	i
COc1ccc2nc(N3C(=O)/C(=C/c4ccccc4)NC3=S)sc2c1	22.7*	i
CCS(=O)(=O)N1CCCC(C(=O)NCc2cccc(OC)c2)C1 (stereo not drawn)	0.58	i
Cc1ccccc1NC(=O)CC(O)(C(F)(F)F)C(F)(F)F	0.22	i
Cc1[nH]c(C)c(S(=O)(=O)N2CCN(c3cccc(Cl)c3)CC2)c1C(=O)N1CCCCC1	.	i
Cc1ccc(CNc2ccc3c(c2)ncn3C(C)(C)C)cc1	0.07	i
O=C(NCC1COc2ccccc2O1)c1ccc(Br)s1 (stereo not drawn)	-6.18	-6.18*
CC12CCC(=O)N1C(C(=O)Nc1cc(C(F)(F)F)ccc1N1CCOCC1)CS2 (stereo not drawn)	.	i
O=C(CCN1CCc2ccccc2C(c2ccccc2)C1)c1ccc2c(c1)OCCO2 (stereo not drawn)	.	i
CCOc1ccc(C(=O)CCN2CCCCCC2)cc1	-6.58	-6.58*
CCOC(=O)C1=C(C)NC(=S)NC1c1ccc(OCC(=O)N2CCCCCC2)c(OC)c1 (stereo not drawn)	0.3	i
O=C(COC(=O)/C=C/C(=O)OCC(=O)NC12CC3CC(CC(C3)C1)C2)NC12CC3CC(CC(C3)C1)C2	0.38	i
COc1ccc(C(=O)OCC(=O)NCCN2C(=O)CSC2=O)cc1	0.57	i
